Assay outcomes (PubChem BioAssay)
HT1080 IDH1KD tx: HT-1080 IDH1 knockdown cell toxicity (counter line) | HT-1080 IDH1 knockdown viability, ATP luminescence, 48 h | Potency, µM (titrated, usually from 46.1 µM), most hits filed as cytotoxic | actives 2% (n = 360,000) | AID 686971
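Knockdown cells (IDH1KD HT-1080) received compounds 2 h after plating at 750 cells/well and were kept 48 h at 37 °C in 5% FBS RPMI. A CellTiter-Glo luminescence read gave % activity for curve fitting.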
TDP1 cell noCPT: qHTS for Inhibitors of human tyrosyl-DNA phosphodiesterase 1 (TDP1): qHTS in cells in absence of CPT. actives 15% (n = 420,000). DT40 Tdp1-/- hTDP1 cells, no CPT, ATP luminescence, 48 h. Potency, µM (top dose mostly 46.2 µM), hits mostly inhibitors. AID 686978, 2013; note: nearly all actives have a fitted effect of over 55% in size
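No-CPT arm: Tdp1-/-;hTDP1 DT40 cells (400/well) plus compounds, incubated ≥48 hr at 37 °C. Readout CellTiter-Glo luminescence.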
DT40 TDP1 CPT: DT40-hTDP1 cell growth loss with CPT; chicken DT40 Tdp1-/-;hTDP1 cells + 20 nM CPT, ATP luminescence, 48 h; Potency, µM (titrated, usually from 46.2 µM), actives largely listed as inhibitors; actives 12% (n = 420,000); AID 686979; note: nearly all actives have a fitted effect of over 55% in size
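Chicken DT40 Tdp1-/- cells complemented with human TDP1, 400 cells/well, exposed to compounds plus 20 nM camptothecin for at least 48 h at 37 C; viability read as ATP content by CellTiter-Glo luminescence.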
IL1B secr inh: blocks inflammasome-driven IL-1 beta release | THP-1 LPS/ATP IL-1B secretion, AlphaLISA, 16 h; stronger effect = lower value | activity change, % at 57.5 µM | actives 4.7% (n = 360,000) | AID 743279; in the data active = activity change below about -50%; inconclusive = mostly about -30% to -49%
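THP-1 cells pretreated 1 hr with compounds (up to 57.5 uM final), then stimulated with LPS (250 ng/mL final) plus ATP (1.25 mM final); secreted IL-1B measured by AlphaLISA after 16 hr, decreased signal indicating inhibition.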
HT1080-NT tox: kills 2HG-producing HT-1080-NT fibrosarcoma cells; HT-1080-NT fibrosarcoma viability, CellTiter-Glo ATP luminescence, 48 h; Potency, µM (series often up to 46.1 µM), hits mostly cytotoxic; actives 1.6% (n = 360,000);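 note: NT is the 2HG producing partner of a matched IDH1 knockdown line; nearly all actives have a fitted effect of over 55% in size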
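Luminescent CellTiter-Glo readout after 48 hours of compound exposure at 37 degrees C defined viability of HT-1080-NT cells. Activity was normalized to DMSO wells and cell-free media wells; concentration-response curves were fitted and assigned curve classes.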
Large screens that a line does not name were inactive. This is a sample that favours compounds with a hit; in the whole collection about 19% have one here. Unless noted, calls come from the whole dose curve; as a rule, active = well fitted curve in the direction sought with a large enough effect; inconclusive = small, poorly fitted or top-dose-only effect, or another doubt; inactive = no such curve, though single readings can be large; an effect the other way counts as inactive or inconclusive.

CCC(c1nnnn1CCc1ccccc1)N1CCN(c2ccc(OC)cc2)CC1 (stereo unspecified)	TDP1 cell noCPT inconclusive, DT40 TDP1 CPT inconclusive
Cc1cccc(-n2c(C)cc(/C=N/n3cnnc3)c2C)c1	TDP1 cell noCPT inconclusive, DT40 TDP1 CPT 23µM
Cc1csc(SC(C)C(=O)NCC2CCCCC2)n1 (stereo unspecified)	none
Cc1nc(NCc2c(F)cccc2F)sc1-c1ccn(CCN2CCOCC2)n1	none (no result: HT1080 IDH1KD tx, IL1B secr inh, HT1080-NT tox)
COc1ccc(C(=O)NCCONC(=O)c2ccc(OC)cc2)cc1	none
O=C1CC(c2cc(F)ccc2F)c2cc3c(cc2N1)CCC3 (stereo unspecified)	HT1080 IDH1KD tx 2.59µM, TDP1 cell noCPT 3.66µM, DT40 TDP1 CPT 2.59µM, HT1080-NT tox 2.59µM
c1ccc2c(c1)oc1c(NCCCn3ccnc3)ncnc12	DT40 TDP1 CPT inconclusive
CN(CCCN1CCCCC1)C(=O)CCc1nnc(C2CCCCC2)o1	none
Cc1cccc(NC(=O)c2n[nH]c([N+](=O)[O-])c2Br)c1C	HT1080 IDH1KD tx 26µM, TDP1 cell noCPT inconclusive, IL1B secr inh inconclusive, HT1080-NT tox inconclusive
CCOC(=O)c1ccc(NC(=O)CC2C(=O)N(c3cccc(OC)c3)C(=O)N2Cc2cccnc2)cc1 (stereo unspecified)	TDP1 cell noCPT 21µM, DT40 TDP1 CPT 13µM (no result: HT1080 IDH1KD tx, IL1B secr inh, HT1080-NT tox)
Cc1nc2ncnn2c(N2CCCC(C(=O)Nc3ccccc3Br)C2)c1C (stereo unspecified)	TDP1 cell noCPT 15µM, DT40 TDP1 CPT inconclusive
O=C(CCCCn1c(=O)c2ccccc2n(Cc2cccc(F)c2)c1=O)NCc1ccc2c(c1)OCO2	TDP1 cell noCPT 23µM, DT40 TDP1 CPT inconclusive (no result: HT1080 IDH1KD tx, IL1B secr inh, HT1080-NT tox)
COc1ccc(/C=C/C(=O)Nc2ccccc2C)cc1S(=O)(=O)N1CCOCC1	DT40 TDP1 CPT inconclusive, HT1080-NT tox 13µM
COc1ccc(CC(=O)NNC(=O)c2cc(Cl)ccc2OC)cc1	none
O=C(NCc1ccco1)C1CC(c2cc(C(F)(F)F)cc(C(F)(F)F)c2)=NO1 (stereo unspecified)	HT1080 IDH1KD tx 2.6µM, TDP1 cell noCPT 2.3µM, DT40 TDP1 CPT 2.6µM, HT1080-NT tox 5.8µM
COc1ccc(NC(=O)CCCc2nc3ccccc3c(=O)[nH]2)cc1Cl	TDP1 cell noCPT inconclusive, DT40 TDP1 CPT inconclusive
CC(C)n1nnc2c(=O)oc3ccccc3c21	none
O=c1oc(CCCO)cc2ccc(/C=C/c3cccc([N+](=O)[O-])c3)cc12	TDP1 cell noCPT inconclusive
O=c1cc(-c2ccccc2)oc2cc(O)ccc12	TDP1 cell noCPT inconclusive, DT40 TDP1 CPT inconclusive
COc1ccc(-c2noc(CCC(=O)NCCCN3CCC(Cc4ccccc4)CC3)n2)cc1	HT1080 IDH1KD tx inconclusive, TDP1 cell noCPT 14.6µM, DT40 TDP1 CPT 14.6µM, IL1B secr inh -64.5, HT1080-NT tox inconclusive
NNc1ncnc2sc3c(c12)CCC3	TDP1 cell noCPT 18µM, DT40 TDP1 CPT 8.2µM
CCCN(CCC)C(=O)Cc1coc2ccc3ccccc3c12	TDP1 cell noCPT 18µM, DT40 TDP1 CPT inconclusive
COc1ccc(-c2nc3c(C)cc(Br)cn3c2Cc2ccc(C)cc2)cc1OC	HT1080 IDH1KD tx inconclusive, TDP1 cell noCPT inconclusive, DT40 TDP1 CPT inconclusive, HT1080-NT tox inconclusive
Cc1ccc(NC(=O)Cn2c(=O)c3cccn3c3ccccc32)cc1	none
COc1ccc(C)cc1NC(=O)Cn1c(=O)nc(-c2ccccc2F)c2cc(Cl)ccc21	none (no result: HT1080 IDH1KD tx, IL1B secr inh, HT1080-NT tox)
Cc1cccc(C)c1NC(=O)C(c1ccccc1OC(F)(F)F)N1CCC(c2ccccc2)CC1 (stereo unspecified)	HT1080 IDH1KD tx inconclusive, TDP1 cell noCPT 16µM, DT40 TDP1 CPT inconclusive
O=C(CCc1nnc(Cc2c[nH]c3ccccc23)o1)NCC1CC12CCCCC2 (stereo unspecified)	TDP1 cell noCPT 25.9µM, DT40 TDP1 CPT inconclusive
Cn1c(=O)c2c(ncn2Cc2ccc(Cl)cc2)n(C)c1=O	TDP1 cell noCPT 16µM, DT40 TDP1 CPT 5.8µM
CCCCCCCCC1=NCCc2c1[nH]c1ccccc21	HT1080 IDH1KD tx inconclusive, TDP1 cell noCPT 21µM, DT40 TDP1 CPT inconclusive, IL1B secr inh -94, HT1080-NT tox inconclusive
CC(C(=O)O)c1ccc(C(=O)c2ccccc2)s1 (stereo unspecified)	TDP1 cell noCPT inconclusive
COCCN(C(=O)c1oc2ccccc2c1COC)c1c(N)n(CC(C)C)c(=O)[nH]c1=O	none
COc1ccc(-c2noc(-c3ccc(N4CCC(C)CC4)c([N+](=O)[O-])c3)n2)cc1OC	none (no result: HT1080 IDH1KD tx, IL1B secr inh, HT1080-NT tox)
CCOC(=O)C1Nc2c(F)cc(C)cc2C2c3ccccc3CC12 (stereo unspecified)	TDP1 cell noCPT inconclusive, DT40 TDP1 CPT inconclusive, IL1B secr inh inconclusive
Cc1ccc(S(=O)(=O)N2CCOC23CCN(S(=O)(=O)c2c(C)cc(C)cc2C)CC3)cc1	TDP1 cell noCPT inconclusive, DT40 TDP1 CPT 18µM
Cc1ccc(C)c(N2CCN(C(=O)c3cc4c(=O)n(Cc5cccs5)ccc4nc3C)CC2)c1	TDP1 cell noCPT 20.6µM, DT40 TDP1 CPT 23.1µM (no result: HT1080 IDH1KD tx, IL1B secr inh, HT1080-NT tox)
O=C(O)c1ccc(CN2C(=O)CSC2=S)cc1	TDP1 cell noCPT 18µM, DT40 TDP1 CPT 18µM
CCN(CC)c1ccc(/C=N/NC(=O)c2cnccn2)cc1	HT1080 IDH1KD tx 3.66µM, TDP1 cell noCPT 1.64µM, DT40 TDP1 CPT 1.3µM, HT1080-NT tox 5.17µM
COC(=O)N/N=C/c1cc(Cl)cc(Cl)c1OCc1ccccc1F	TDP1 cell noCPT 18µM, DT40 TDP1 CPT inconclusive
O=C(c1cccc(Cl)c1)C1CCCN(C(=O)c2ccoc2)C1 (stereo unspecified)	none
COc1ccc(-c2nc(CS(=O)CC(=O)NCCCN3CCOCC3)c(C)o2)cc1OC (stereo unspecified)	DT40 TDP1 CPT inconclusive
Cc1ccc(-c2nc(C(=O)NC3CCCCCC3)no2)cc1	TDP1 cell noCPT 18.4µM, DT40 TDP1 CPT inconclusive
COc1ccc(OC)c(/C(O)=C/C(=O)C(=O)Nc2cc(C)ccc2OC)c1	TDP1 cell noCPT inconclusive, DT40 TDP1 CPT inconclusive
COc1ccc(N2CCCn3c2nc2c3c(=O)n(CCN3CCOCC3)c(=O)n2C)cc1	none
c1cncc(CNc2ncnc3ccc(-c4cccnc4)cc23)c1	TDP1 cell noCPT 12µM, DT40 TDP1 CPT 0.0065µM (no result: HT1080 IDH1KD tx, IL1B secr inh, HT1080-NT tox)
CC/C(=N\NC(=S)Nc1cccc(C)c1)c1ccccc1	TDP1 cell noCPT 5.2µM, DT40 TDP1 CPT 13µM
Nc1cc(=O)[nH]c(SCc2ccc(Cl)cc2)n1	none
Cc1nc(C(=O)Nc2cccc(Cl)c2)nn1-c1cc(OC(C)C)c(Cl)cc1Cl	TDP1 cell noCPT inconclusive, DT40 TDP1 CPT 16µM
Cc1csc(CN(C)C(=O)CC2C(=O)NCCN2Cc2ccccc2C)n1 (stereo unspecified)	TDP1 cell noCPT inconclusive
